These results are taken from ChEMBL document CHEMBL1961873, “Compounds: GSK PKIS; Assays: Nanosyn kinase panel” (2012).

Experiment [1] has as its target T1, Inhibitor of nuclear factor kappa-B kinase subunit epsilon (Homo sapiens) (UniProt Q14164).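 Note: reported values are averaged percent inhibition figures against human IKKε.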
T1 sequence (whole entry): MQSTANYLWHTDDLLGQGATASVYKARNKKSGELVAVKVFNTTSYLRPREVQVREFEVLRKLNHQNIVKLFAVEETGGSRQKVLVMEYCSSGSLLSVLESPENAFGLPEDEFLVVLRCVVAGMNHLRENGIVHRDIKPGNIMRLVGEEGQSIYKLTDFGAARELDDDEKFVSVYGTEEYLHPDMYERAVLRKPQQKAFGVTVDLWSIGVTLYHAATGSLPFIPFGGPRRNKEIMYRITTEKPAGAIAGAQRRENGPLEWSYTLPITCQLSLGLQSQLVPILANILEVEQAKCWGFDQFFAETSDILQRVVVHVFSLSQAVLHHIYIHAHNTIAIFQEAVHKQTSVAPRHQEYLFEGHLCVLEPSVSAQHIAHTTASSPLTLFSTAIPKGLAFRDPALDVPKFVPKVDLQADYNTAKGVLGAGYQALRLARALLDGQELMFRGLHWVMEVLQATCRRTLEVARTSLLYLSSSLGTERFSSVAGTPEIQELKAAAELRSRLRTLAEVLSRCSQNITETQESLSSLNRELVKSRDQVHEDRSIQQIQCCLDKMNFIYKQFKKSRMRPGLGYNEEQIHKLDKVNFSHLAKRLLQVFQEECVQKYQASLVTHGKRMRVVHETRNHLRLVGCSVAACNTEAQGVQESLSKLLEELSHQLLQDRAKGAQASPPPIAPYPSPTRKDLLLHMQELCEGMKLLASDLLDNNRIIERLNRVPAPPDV
The conditions noted are these: at 1 µM.

Experiment [2] deals with T2, Serine/threonine-protein kinase Nek1 (Homo sapiens) (UniProt Q96PY6).
T2 sequence (whole entry): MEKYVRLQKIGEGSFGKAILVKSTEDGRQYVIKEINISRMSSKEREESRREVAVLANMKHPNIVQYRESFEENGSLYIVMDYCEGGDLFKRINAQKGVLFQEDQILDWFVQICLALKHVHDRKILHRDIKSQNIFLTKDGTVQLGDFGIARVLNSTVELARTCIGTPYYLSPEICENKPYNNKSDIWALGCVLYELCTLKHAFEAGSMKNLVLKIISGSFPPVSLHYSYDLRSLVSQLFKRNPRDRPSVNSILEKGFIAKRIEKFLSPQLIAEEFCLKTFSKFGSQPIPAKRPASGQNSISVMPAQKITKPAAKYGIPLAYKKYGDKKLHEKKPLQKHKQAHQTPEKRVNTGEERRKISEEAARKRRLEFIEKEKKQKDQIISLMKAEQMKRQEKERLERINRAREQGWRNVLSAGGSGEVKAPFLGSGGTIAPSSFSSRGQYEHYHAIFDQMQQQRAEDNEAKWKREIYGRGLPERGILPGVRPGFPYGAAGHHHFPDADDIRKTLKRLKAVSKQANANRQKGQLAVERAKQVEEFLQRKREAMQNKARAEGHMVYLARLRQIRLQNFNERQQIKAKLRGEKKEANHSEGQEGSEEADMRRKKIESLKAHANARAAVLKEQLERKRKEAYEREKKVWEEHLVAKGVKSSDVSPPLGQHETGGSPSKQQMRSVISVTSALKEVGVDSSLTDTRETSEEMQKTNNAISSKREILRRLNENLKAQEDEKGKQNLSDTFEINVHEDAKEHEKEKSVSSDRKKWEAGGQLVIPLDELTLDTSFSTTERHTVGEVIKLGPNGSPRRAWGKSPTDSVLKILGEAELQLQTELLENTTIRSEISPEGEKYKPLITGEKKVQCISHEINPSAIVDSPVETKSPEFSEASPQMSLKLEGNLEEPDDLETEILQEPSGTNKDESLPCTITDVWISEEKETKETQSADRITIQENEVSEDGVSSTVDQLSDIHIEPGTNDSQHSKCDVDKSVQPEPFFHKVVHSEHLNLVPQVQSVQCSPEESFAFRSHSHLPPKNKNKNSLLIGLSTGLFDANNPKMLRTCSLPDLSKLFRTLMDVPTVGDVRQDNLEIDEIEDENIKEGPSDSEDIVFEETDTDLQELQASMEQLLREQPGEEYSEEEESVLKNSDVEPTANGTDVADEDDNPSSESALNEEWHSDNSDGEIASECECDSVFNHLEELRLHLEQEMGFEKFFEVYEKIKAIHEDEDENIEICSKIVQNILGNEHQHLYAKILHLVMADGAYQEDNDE
To be noted: at 0.1 µM.

The target of experiment [3] is T2, Serine/threonine-protein kinase Nek1 (Homo sapiens). The conditions noted are these: at 1 µM.
For experiment [4], the target named is T3, Serine/threonine-protein kinase Nek2 (Homo sapiens) (UniProt P51955).
T3 sequence (whole entry): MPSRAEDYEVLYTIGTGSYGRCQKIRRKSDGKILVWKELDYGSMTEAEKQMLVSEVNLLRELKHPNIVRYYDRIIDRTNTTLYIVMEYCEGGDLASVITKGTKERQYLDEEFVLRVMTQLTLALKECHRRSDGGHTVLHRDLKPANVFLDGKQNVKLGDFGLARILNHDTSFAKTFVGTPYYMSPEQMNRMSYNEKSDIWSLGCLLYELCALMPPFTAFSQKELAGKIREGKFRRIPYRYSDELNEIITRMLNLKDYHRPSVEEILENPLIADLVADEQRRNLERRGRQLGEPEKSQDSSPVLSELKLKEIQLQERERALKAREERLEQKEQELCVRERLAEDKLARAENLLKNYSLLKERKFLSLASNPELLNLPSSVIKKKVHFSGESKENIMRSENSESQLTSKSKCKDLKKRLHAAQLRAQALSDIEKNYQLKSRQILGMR
To be noted: at 0.1 µM.

Experiment [5] concerns the target T3, Serine/threonine-protein kinase Nek2 (Homo sapiens). To be noted: at 1 µM.
For experiment [6], the target named is Serine/threonine-protein kinase Nek6 (Homo sapiens) (UniProt Q9HC98). To be noted: at 0.1 µM.
Chain of Serine/threonine-protein kinase Nek6 (Homo sapiens) (Q9HC98 whole entry): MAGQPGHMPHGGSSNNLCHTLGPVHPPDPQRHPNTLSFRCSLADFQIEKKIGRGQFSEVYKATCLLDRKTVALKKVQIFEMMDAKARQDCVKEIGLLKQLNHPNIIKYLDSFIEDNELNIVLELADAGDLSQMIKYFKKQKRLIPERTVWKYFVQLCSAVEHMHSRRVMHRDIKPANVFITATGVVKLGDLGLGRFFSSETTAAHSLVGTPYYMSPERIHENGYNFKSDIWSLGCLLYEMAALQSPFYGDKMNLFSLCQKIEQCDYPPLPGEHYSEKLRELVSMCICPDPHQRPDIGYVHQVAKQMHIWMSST
Experiment [7] has the same target. To be noted: at 1 µM.
In experiment [8] the target is Serine/threonine-protein kinase Nek7 (Homo sapiens) (UniProt Q8TDX7). To be noted: at 0.1 µM.
Chain of Serine/threonine-protein kinase Nek7 (Homo sapiens) (Q8TDX7 whole entry, looked up): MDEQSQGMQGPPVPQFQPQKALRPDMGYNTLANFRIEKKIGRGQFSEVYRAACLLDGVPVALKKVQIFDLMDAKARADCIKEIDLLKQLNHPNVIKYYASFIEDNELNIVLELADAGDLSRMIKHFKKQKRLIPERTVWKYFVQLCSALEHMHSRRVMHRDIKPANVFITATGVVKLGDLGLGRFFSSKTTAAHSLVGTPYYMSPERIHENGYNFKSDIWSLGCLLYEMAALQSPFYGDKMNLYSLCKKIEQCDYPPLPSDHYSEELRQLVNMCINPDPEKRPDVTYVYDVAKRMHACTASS
The target is the same in experiment [9]. The conditions noted are these: at 1 µM.
Experiment [10] deals with T4, Serine/threonine-protein kinase Nek9 (Homo sapiens) (UniProt Q8TD19).
T4 sequence (whole entry): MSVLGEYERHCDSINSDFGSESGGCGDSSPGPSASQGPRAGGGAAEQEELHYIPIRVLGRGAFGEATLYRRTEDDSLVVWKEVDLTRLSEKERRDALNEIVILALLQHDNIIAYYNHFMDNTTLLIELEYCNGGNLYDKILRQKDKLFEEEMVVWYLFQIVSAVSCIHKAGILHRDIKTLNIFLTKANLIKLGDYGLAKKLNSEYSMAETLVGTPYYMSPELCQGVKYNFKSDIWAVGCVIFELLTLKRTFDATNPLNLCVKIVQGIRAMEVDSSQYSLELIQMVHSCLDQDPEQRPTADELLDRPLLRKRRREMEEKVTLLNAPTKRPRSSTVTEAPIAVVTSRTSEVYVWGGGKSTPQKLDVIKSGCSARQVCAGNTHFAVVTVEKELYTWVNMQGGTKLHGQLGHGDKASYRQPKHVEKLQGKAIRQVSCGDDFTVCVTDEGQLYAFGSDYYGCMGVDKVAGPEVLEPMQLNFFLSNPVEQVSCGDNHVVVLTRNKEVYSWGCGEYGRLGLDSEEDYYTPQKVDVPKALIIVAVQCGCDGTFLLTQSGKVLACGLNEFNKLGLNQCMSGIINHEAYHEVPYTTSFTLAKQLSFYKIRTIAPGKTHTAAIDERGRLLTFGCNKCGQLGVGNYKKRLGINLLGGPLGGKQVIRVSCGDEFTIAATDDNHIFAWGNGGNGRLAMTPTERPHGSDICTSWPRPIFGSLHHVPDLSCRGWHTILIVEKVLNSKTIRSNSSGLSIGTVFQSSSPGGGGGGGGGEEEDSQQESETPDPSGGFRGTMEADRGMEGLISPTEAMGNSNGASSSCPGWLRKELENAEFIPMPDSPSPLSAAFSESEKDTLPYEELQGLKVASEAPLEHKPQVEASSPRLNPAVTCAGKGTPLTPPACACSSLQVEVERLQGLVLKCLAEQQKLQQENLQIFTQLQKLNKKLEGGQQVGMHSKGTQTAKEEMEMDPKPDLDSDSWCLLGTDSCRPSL
To be noted: at 0.1 µM.

For experiment [11], the target named is T4, Serine/threonine-protein kinase Nek9 (Homo sapiens). The conditions noted are these: at 1 µM.
Experiment [12] deals with Serine/threonine-protein kinase PLK1 (Homo sapiens) (UniProt P53350). To be noted: at 0.1 µM.
Chain of Serine/threonine-protein kinase PLK1 (Homo sapiens) (P53350 whole entry): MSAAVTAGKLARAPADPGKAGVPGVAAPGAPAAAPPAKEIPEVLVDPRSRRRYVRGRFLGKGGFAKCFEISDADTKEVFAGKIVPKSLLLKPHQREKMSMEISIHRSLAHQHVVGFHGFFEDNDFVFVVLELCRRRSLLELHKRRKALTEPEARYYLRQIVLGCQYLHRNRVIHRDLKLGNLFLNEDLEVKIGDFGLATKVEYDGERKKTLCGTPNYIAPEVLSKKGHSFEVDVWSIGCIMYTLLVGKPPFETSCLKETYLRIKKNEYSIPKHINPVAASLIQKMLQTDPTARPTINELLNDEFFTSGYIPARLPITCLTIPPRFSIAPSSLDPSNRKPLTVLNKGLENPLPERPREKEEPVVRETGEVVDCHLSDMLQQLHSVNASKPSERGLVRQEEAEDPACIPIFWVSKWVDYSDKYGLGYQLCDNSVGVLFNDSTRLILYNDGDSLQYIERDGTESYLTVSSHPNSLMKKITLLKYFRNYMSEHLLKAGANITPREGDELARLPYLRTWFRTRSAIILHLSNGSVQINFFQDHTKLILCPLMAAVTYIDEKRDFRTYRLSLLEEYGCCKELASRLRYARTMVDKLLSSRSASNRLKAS
For experiment [13] the target is unchanged. The conditions noted are these: at 1 µM.
The target of experiment [14] is T5, Dual specificity protein kinase TTK (Homo sapiens) (UniProt P33981).
T5 sequence (whole entry): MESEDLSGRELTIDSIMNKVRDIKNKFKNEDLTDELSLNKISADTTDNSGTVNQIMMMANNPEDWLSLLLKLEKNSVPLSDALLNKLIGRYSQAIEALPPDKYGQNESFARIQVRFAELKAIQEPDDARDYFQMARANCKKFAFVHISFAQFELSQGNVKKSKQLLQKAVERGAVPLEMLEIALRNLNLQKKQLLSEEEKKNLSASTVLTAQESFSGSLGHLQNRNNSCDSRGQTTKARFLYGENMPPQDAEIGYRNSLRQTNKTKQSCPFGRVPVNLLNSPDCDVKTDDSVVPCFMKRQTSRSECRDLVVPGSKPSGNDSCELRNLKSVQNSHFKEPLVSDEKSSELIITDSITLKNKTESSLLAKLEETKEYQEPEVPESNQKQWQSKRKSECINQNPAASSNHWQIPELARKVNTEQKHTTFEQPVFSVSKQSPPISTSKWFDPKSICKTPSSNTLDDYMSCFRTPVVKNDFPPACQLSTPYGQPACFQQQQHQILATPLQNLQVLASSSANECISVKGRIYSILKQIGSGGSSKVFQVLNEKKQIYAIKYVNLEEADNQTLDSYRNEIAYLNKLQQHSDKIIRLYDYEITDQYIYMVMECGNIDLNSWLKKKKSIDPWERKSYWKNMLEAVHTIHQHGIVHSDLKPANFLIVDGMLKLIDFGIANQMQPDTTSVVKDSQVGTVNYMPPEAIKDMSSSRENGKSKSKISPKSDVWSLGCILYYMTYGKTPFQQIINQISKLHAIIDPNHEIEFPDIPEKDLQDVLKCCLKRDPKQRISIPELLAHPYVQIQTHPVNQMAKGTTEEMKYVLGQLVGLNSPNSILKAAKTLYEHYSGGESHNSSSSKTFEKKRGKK
To be noted: at 0.1 µM.

Experiment [15] concerns T6, Receptor-type tyrosine-protein kinase FLT3 (Homo sapiens), P36888 [D835Y].
T6 sequence (whole entry): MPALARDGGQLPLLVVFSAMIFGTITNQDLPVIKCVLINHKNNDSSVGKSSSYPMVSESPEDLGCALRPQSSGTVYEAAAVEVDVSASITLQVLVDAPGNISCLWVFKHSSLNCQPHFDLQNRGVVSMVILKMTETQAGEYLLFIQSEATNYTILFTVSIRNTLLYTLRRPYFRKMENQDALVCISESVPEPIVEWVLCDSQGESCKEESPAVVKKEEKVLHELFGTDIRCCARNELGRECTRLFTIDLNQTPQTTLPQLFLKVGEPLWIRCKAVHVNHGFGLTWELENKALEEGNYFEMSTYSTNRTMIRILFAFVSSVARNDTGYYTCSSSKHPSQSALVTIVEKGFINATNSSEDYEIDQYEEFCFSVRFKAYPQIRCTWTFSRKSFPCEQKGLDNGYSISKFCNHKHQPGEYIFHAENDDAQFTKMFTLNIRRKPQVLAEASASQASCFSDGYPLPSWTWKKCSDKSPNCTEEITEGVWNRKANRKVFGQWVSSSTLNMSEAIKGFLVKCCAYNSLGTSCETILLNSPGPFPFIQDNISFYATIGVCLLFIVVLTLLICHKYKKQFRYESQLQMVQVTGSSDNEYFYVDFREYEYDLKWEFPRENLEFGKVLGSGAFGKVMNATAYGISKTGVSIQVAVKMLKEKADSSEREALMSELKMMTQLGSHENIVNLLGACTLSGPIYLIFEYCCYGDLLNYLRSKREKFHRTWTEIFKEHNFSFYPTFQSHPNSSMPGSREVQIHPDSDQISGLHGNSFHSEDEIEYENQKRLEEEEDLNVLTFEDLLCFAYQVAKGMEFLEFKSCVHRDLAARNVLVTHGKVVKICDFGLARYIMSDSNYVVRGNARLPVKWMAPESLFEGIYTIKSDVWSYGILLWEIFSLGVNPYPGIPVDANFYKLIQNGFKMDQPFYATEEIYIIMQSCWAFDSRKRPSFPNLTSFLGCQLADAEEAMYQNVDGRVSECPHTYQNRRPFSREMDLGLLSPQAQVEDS
To be noted: at 1 µM.

The target of experiment [16] is Vascular endothelial growth factor receptor 3 (Homo sapiens) (UniProt P35916). The conditions noted are these: at 0.1 µM.
Chain of Vascular endothelial growth factor receptor 3 (Homo sapiens) (P35916 whole entry): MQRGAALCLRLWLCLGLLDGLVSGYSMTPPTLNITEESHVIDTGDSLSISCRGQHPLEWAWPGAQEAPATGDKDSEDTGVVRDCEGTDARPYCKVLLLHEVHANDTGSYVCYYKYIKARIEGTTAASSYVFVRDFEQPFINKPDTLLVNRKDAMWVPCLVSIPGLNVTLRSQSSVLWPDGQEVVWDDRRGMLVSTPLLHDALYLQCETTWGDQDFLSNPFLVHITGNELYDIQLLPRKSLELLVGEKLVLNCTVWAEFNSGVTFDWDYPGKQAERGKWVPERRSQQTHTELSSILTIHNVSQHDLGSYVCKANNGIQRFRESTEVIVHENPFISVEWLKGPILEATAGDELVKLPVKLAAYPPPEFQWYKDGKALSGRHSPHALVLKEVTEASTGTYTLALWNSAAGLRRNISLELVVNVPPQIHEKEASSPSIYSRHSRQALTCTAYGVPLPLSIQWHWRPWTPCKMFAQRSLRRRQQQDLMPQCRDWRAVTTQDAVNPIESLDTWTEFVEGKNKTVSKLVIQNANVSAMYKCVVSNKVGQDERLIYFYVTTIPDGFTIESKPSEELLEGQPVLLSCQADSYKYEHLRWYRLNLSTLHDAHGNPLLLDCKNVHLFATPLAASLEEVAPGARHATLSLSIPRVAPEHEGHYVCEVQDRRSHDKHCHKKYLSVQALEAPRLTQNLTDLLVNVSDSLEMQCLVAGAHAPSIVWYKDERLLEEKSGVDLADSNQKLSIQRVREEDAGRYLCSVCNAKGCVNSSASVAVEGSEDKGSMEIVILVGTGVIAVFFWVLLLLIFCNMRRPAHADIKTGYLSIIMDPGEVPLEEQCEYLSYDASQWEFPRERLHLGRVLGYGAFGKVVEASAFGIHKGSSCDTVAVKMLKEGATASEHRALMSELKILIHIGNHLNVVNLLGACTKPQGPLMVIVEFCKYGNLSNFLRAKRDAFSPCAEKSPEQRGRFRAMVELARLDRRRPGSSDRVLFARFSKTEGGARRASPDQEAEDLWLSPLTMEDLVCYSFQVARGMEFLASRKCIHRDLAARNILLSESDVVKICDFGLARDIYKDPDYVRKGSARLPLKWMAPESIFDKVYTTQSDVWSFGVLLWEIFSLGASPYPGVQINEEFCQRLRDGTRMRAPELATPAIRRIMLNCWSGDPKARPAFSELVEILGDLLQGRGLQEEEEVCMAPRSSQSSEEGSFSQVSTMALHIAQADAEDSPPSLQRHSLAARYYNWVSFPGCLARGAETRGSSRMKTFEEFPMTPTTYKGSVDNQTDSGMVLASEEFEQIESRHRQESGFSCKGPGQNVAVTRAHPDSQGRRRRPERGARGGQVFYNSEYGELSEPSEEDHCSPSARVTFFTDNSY
For experiment [17] the target is unchanged. The conditions noted are these: at 1 µM.
Experiment [18] addresses Macrophage colony-stimulating factor 1 receptor (Homo sapiens) (UniProt P07333). The conditions noted are these: at 0.1 µM.
Experiment [19] has the same target. The conditions noted are these: at 1 µM.
Experiment [20] has as its target Tyrosine-protein kinase Fyn (Homo sapiens) (UniProt P06241). To be noted: at 0.1 µM.

Chain of Macrophage colony-stimulating factor 1 receptor (Homo sapiens) (P07333 whole entry): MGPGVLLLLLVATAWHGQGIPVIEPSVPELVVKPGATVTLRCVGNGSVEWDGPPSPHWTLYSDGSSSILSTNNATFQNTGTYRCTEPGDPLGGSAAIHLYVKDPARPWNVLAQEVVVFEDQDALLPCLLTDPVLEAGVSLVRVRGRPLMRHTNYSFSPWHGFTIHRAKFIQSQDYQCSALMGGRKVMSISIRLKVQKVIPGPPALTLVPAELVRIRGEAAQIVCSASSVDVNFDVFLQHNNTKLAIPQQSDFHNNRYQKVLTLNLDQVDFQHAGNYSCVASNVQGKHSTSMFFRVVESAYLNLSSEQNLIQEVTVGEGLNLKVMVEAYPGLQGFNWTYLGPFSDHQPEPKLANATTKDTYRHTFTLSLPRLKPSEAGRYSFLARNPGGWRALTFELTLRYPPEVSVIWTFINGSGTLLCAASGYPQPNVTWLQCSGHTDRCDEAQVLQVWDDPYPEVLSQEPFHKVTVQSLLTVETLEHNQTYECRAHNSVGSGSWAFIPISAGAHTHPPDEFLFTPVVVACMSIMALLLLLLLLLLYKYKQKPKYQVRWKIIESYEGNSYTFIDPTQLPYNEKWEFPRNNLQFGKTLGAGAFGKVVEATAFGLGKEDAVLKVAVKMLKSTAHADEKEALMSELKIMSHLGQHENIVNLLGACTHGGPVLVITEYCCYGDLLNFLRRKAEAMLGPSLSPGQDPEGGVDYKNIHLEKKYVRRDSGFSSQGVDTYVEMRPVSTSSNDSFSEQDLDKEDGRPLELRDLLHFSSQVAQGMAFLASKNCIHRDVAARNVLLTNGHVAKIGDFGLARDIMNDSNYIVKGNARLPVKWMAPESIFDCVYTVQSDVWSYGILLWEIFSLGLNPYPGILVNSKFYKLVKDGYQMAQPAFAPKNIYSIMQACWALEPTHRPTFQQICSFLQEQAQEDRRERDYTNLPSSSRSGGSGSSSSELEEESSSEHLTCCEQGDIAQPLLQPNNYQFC
Chain of Tyrosine-protein kinase Fyn (Homo sapiens) (P06241 2-537 limits assumed): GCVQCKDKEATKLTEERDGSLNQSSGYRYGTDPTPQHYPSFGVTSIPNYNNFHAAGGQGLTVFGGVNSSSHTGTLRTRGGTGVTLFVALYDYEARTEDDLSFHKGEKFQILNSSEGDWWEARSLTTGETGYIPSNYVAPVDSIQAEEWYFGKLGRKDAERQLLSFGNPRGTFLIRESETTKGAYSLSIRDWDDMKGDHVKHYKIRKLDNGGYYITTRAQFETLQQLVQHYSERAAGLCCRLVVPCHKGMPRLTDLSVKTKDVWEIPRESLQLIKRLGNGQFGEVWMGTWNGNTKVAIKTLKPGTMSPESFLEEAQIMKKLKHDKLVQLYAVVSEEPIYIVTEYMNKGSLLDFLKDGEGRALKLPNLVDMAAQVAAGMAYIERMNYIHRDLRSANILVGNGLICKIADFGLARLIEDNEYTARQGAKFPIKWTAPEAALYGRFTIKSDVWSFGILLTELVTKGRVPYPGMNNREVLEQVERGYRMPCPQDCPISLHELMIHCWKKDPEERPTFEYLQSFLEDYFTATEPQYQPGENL

One may read the inhibition as the relative decrease from the control value, in per cent. `COc1cccc(-n2ncc3c(N/N=C/c4ccc(S(C)(=O)=O)cc4)ncnc32)c1`: the inhibition in experiment [1] was determined as 8.64%; in experiment [2] it was 1.92%; in experiment [3], 5.16%; in [4], 2.11%; in [5], 1.84%; in experiment [6], 1.65%. For the same compound, the inhibition in experiment [7] is -0.32%; in experiment [8], 3.45%; in experiment [9], 2.28%; in [10] it was 4.38%; in experiment [11], 1.23%; in experiment [12], 1.67%. Besides, the inhibition in experiment [13] is 0.92%; in [14], 2.54%; in [15] it was 61.9%; in [16], -2.95%; in experiment [17], 31.4%; in [18] it was 6.39%. Further, the inhibition came out at 22.5% in [19] and 32.4% in [20].
